# Assay results: PubChem BioAssay (Tox21)
# Unmarked numbers belong to inactive results. Records with an inconclusive call do not appear. A call without a number means that no potency is given here. The source made the active and inactive calls. Unless noted, calls follow the shape of the dose curve; as a rule, active = well fitted curve in the direction sought with a large enough effect in the repeat runs; inconclusive = weak or mixed curves; inactive = no such curve, though single readings can be large; an effect the other way counts as inactive or inconclusive.
# Legend:
# [1] = qHTS assay to identify small molecule antagonists of the estrogen related receptor (ERR) signaling pathway from Tox21 library - cell viability counter screen (AID 1224834); also: nearly all actives have a fitted effect of over 30% in size
# Procedure, shortened: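 ERR cells, 2,000/well; 6 h settle at 37 C/5% CO2; pin-tool compound transfer in DMSO; 17.5 h at 37 C; CellTiter-Fluor, 30 min; fluorescence intensity.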
# [2] = target: Luciferin 4-monooxygenase (Photinus pyralis) (UniProt P08659); experiment: qHTS assay to identify small molecule inhibitors of firefly luciferase (AID 1224835); also: nearly all actives have a fitted effect of over 25% in size
# Procedure, shortened: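 Quantitative HTS format; KM concentrations of both substrates. Purified P. pyralis FLuc activity quantified from luminescence images.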
# [3] = qHTS assay to identify small molecule agonists of the constitutive androstane receptor (CAR) signaling pathway - cell viability counter screen (AID 1224836); also: nearly all actives have a fitted effect of over 45% in size
# Procedure, shortened: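 HepG2 cells stably carrying hCAR and a CYP2B6-2.2kb reporter; 15-concentration compounds plus PK11195 (final 0.75 uM), 23 hr at 37 C/5% CO2. Viability read by CellTiter-Fluor fluorescence.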
# [4] = target: Nuclear receptor subfamily 1 group I member 3 (Homo sapiens) (UniProt Q14994); experiment: qHTS assay to identify small molecule antagonists of the constitutive androstane receptor (CAR) signaling pathway (AID 1224838);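 also: HepG2 cells stably expressing hCAR with CYP2B6 luciferase reporter stimulated by CITCO; nearly all actives have a fitted effect of over 40% in size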
# Procedure, shortened: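 Antagonist mode used CITCO at a final 50 nM to activate CAR in human hepatoma HepG2 cells carrying stable hCAR and a 2.2 kb CYP2B6 promoter-luciferase construct. Compounds were tested at 15 concentrations over 24 h, with luminescence as the end point.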
# [5] = qHTS assay to identify small molecule antagonists of the estrogen related receptor signaling pathway with the pleiotropic PPARgamma coactivator (PGC) from Tox21 10K library - cell viability counter screen (AID 1224840; active = well fitted cell-killing curve with a large enough effect in the repeat runs, not every such curve was filed as active; also: nearly all actives have a fitted effect of over 40% in size)
# Procedure, shortened: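 Multiplexed viability counter screen in the PGC/ERR cell line: cells treated with DMSO-dissolved compounds for 17.5 hours at 37 C, then viability measured as CellTiter-Fluor fluorescence.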
# [6] = qHTS assay to identify small molecule agonists of the hypoxia (HIF-1) signaling pathway - cell viability counter screen (AID 1224844; calls by dose curve; also: nearly all actives have a fitted effect of over 50% in size)
# Procedure, shortened: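 Cytotoxicity was measured in parallel with the HRE-driven beta-lactamase readout: after 17 hrs of compound exposure at 37C, HRE-bla ME-180 cells received CellTiter-Glo and luminescence was recorded 30 min later.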
# [7] = qHTS assay to identify small molecule agonists of H2AX (AID 1224845; active = well fitted activation curve with a large enough effect in the signal ratio in the repeat runs, not every such curve was filed as active; the % refers to the signal ratio)
# Procedure, shortened: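 Wild-type CHO-K1 cells plated overnight, then exposed 3 hr at 37C to compounds at 15 concentrations (0.76% DMSO). Lysed, then HTRF anti-pH2AX(S139)-cryptate/anti-H2AX-d2 detection after 24 hr at room temperature; emissions 665 and 620 nm.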
# [8] = qHTS assay to identify small molecule agonists of H2AX - cell viability counter screen (AID 1224847; calls by dose curve; also: nearly all actives have a fitted effect of over 30% in size; also: potency is read from the fitted curve at half-maximal effect)
# Procedure, shortened: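 CHO-K1 cells plated overnight at 37C, then exposed 3 h at 37C to compounds at 15 concentrations (0.76% DMSO final). Viability by CellTiter-Glo luminescence after 30 min at room temperature.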
# [9] = qHTS RealTime-Glo MT Cell Viability Assay in HepG2 cells - 24 hour (AID 1224867); also: nearly all actives have a fitted effect of over 50% in size
# Procedure, shortened: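 Cells + NanoLuc/prosubstrate dispensed (600 cells/well) → 5 h at 37 C/5% CO2 → compounds in DMSO transferred → 40 h incubation at 37 C, luminescence read at 0, 8, 16, 24, 32, 40 h.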
# [10] = qHTS RealTime-Glo MT Cell Viability Assay in HEK293 cells - 32 hour (AID 1224868); also: nearly all actives have a fitted effect of over 50% in size; also: potency is read from the fitted curve at half-maximal effect
# Procedure, shortened: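 Tox21 10K qHTS, HEK293, 600 cells/well, RealTime-Glo reagent co-dispensed with cells; 5 h preincubation, compound by pintool, 37 C, luminescence at 0–40 h.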
# [11] = A CellTox Green Cytotoxicity Assay to monitor cytotoxicity in HEK293 cells - 0 hour (AID 1224869); also: nearly all actives have a fitted effect of over 50% in size
# Procedure, shortened: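 Cells (HEK293, 600/well) and dye reagent are dispensed together. After 5 h at 37 C, 23 nL compound is pinned in. Plates stay at 37 C for 40 h with fluorescence read at 0h, 8h, 16h, 24h, 32h and 40h.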
# [12] = qHTS RealTime-Glo MT Cell Viability Assay in HepG2 cells - 40 hour (AID 1224870); also: nearly all actives have a fitted effect of over 50% in size
# Procedure, shortened: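 HepG2 cells mixed with RealTime-Glo MT reagents (NanoLuc plus cell-permeant prosubstrate) were seeded at 600 cells/well, incubated 5 h at 37 C/5% CO2, then pinned with compounds in DMSO; nonlytic luminescence tracked viability during 40 h treatment.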
# [13] = qHTS assay to identify small molecule antagonists of the constitutive androstane receptor (CAR) signaling pathway - cell viability counter screen (AID 1224837); also: nearly all actives have a fitted effect of over 45% in size
# Procedure, shortened: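 Viability was measured with CellTiter-Fluor in a HepG2 line carrying stably transfected hCAR and a CYP2B6-2.2kb construct. Cells were exposed for 23 hr at 37 C to 15 compound concentrations with 50 nM CITCO as agonist.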
# [14] = qHTS assay to identify small molecule agonists of the hypoxia (HIF-1) signaling pathway (AID 1224846; active = well fitted activation curve with a large enough effect in the signal ratio in the repeat runs, not every such curve was filed as active; the % refers to the signal ratio)
# Procedure, shortened: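 Compounds from the Tox21 10K library, dissolved in DMSO, are tested for induction of a hypoxia response element–controlled beta-lactamase reporter in ME-180 cells. Exposure lasts 17 hrs at 37C after a 5 hr settling period, followed by CCF4-AM FRET substrate.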
# [15] = target: Thyrotropin receptor (Homo sapiens) (UniProt P16473); experiment: qHTS assay to identify small molecule agonists of the thyroid stimulating hormone receptor (TSHR) signaling pathway (AID 1224843; calls by dose curve; also: nearly all actives have a fitted effect of over 45% in size)
# Procedure, shortened: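 Using 15 concentrations per compound in triplicate, cAMP production was monitored in TSHR-HEK293 cells after 30 min compound incubation at RT; HTRF reagents followed, with fluorescence intensity recorded after 1 h.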
# [16] = target: Nuclear receptor subfamily 1 group I member 3 (Homo sapiens) (UniProt Q14994); experiment: qHTS assay to identify small molecule agonists of the constitutive androstane receptor (CAR) signaling pathway (AID 1224839); also: nearly all actives have a fitted effect of over 15% in size
# Procedure, shortened: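 HepG2 cells stably co-transfected with hCAR and a CYP2B6-2.2kb luciferase reporter; compounds at 15 concentrations with 0.75 uM PK11195 present. After 24 hr at 37 C, luciferase read by ONE-Glo luminescence.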
# [17] = qHTS assay to identify small molecule antagonists of the estrogen related receptor signaling pathway with the pleiotropic PPARgamma coactivator (PGC) from Tox21 10K library (AID 1224841; call rule not given here)
# Procedure, shortened: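 Steps: plate 2,000 PGC/ERR cells per well; incubate 6 h at 37 C with 5% CO2; transfer compounds from DMSO stocks by pin tool; incubate 18 h at 37 C; add One-Glo; measure luminescence 30 min later.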
# [18] = qHTS assay to identify small molecule agonists of the estrogen related receptor signaling pathway with the pleiotropic PPARgamma coactivator (PGC) from Tox21 10K library (AID 1224842); also: nearly all actives have a fitted effect of over 15% in size
# Procedure, shortened: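 PGC/ERR reporter cells (NTP line) were seeded 2,000 per well, rested 6 h at 37 C/5% CO2, then pin-dosed with compounds in DMSO for 18 h at 37 C; luciferase read by One-Glo luminescence after 30 min at room temperature.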
# [19] = qHTS assay to identify small molecule antagonists of the estrogen related receptor (ERR) signaling pathway from Tox21 library (AID 1224848); also: nearly all actives have a fitted effect of over 50% in size
# Procedure, shortened: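 Tox21 10K compounds in DMSO tested for ERR pathway antagonism in NTP's ERR cell line; 18 h, 37 C exposure; ONE-Glo luminescence.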
# [20] = qHTS assay to identify small molecule agonists of the estrogen related receptor (ERR) signaling pathway from Tox21 library (AID 1224849; calls by dose curve; also: nearly all actives have a fitted effect of over 15% in size); details: ERR reporter cell line, ONE-Glo luciferase, 18 h; at 92.4 µM (top of the series) unless noted
# Procedure, shortened: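 Cells carrying the ERR reporter were plated and allowed to settle for 6 h, exposed to library compounds for 18 h at 37 C, then lysed with ONE-Glo and luminescence measured.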
# Sequence of Luciferin 4-monooxygenase (Photinus pyralis) (P08659 whole entry, looked up): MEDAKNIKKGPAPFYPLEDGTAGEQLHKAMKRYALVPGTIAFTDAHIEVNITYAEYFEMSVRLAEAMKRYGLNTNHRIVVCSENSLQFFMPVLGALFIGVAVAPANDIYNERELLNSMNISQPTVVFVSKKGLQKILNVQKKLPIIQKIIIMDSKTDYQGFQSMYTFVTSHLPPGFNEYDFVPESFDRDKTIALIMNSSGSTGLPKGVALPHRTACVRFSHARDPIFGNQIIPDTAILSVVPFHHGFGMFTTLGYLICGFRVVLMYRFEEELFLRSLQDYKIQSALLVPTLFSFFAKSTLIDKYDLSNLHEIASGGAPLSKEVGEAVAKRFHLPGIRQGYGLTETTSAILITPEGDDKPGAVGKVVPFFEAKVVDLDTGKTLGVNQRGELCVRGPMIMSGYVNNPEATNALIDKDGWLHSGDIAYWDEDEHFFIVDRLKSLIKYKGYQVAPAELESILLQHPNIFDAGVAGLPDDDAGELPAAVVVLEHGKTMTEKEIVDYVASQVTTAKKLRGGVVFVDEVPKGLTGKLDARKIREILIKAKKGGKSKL
# Sequence of Thyrotropin receptor (Homo sapiens) (P16473 whole entry, looked up): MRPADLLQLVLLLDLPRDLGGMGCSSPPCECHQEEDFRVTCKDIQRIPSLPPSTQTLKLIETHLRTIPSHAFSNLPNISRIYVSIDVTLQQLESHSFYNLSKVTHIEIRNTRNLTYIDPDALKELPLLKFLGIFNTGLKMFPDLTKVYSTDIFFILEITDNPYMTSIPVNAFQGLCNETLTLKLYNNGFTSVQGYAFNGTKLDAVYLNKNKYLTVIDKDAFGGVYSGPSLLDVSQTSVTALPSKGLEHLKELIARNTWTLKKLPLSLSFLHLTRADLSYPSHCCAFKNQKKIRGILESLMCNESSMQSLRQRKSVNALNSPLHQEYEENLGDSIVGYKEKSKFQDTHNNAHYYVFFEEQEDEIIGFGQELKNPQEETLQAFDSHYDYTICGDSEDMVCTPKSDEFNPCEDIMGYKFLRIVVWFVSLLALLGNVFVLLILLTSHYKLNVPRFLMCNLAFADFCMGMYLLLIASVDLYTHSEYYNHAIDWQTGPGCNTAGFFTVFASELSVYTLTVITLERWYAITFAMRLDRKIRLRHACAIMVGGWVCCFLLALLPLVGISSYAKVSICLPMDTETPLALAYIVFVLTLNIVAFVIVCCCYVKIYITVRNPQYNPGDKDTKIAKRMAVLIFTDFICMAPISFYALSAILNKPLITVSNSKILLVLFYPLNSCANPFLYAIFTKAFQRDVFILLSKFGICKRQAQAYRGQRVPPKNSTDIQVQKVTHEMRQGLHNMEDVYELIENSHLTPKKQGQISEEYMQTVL
# Sequence of Nuclear receptor subfamily 1 group I member 3 (Homo sapiens) (Q14994 whole entry, looked up): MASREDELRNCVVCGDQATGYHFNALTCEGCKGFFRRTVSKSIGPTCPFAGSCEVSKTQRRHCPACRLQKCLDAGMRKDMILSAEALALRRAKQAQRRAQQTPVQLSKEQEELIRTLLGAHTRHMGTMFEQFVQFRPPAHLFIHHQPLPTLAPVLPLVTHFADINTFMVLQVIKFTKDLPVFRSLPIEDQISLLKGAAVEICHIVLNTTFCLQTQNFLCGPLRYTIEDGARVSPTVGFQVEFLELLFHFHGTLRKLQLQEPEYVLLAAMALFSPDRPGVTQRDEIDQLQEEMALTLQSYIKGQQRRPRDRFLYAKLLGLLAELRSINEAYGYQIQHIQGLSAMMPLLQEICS
SMILES,Potency [1],Potency [2],outcome [3],Potency [4],outcome [5],Potency [6],outcome [7],Potency [8],outcome [9],Potency [10],Potency [11],Potency [12],outcome [13],outcome [14],outcome [15],Potency [16],Potency [17],Potency [18],Potency [19],"activity change, positive = activation [20] [%]"
C/C=C1\C(=O)C[C@H]2[C@@H]3CCC4=CC(=O)CC[C@]4(C)[C@H]3CC[C@]12C,inactive,inactive,inactive,inactive,inactive,inactive,inactive,55.5 µM (active),inactive,21.4 µM (active),inactive,inactive,–,–,–,–,–,–,–,–
OC/C=C/c1ccccc1,inactive,inactive,inactive,–,inactive,inactive,inactive,inactive,inactive,inactive,inactive,inactive,inactive,inactive,–,–,–,–,–,–
Nc1cc(C(Cl)=C(Cl)Cl)c(S(N)(=O)=O)cc1S(N)(=O)=O,inactive,inactive,inactive,–,inactive,inactive,–,inactive,inactive,inactive,inactive,inactive,inactive,–,inactive,–,–,–,–,–
CCCCN(CCO)CCO,inactive,inactive,inactive,inactive,inactive,inactive,inactive,inactive,inactive,inactive,inactive,inactive,–,inactive,–,inactive,inactive,inactive,inactive,3.71
O=C(O)c1ccccc1-c1ccc(C(F)(F)F)cc1,inactive,inactive,inactive,–,inactive,inactive,inactive,inactive,–,inactive,inactive,inactive,inactive,inactive,inactive,–,–,–,–,–
CC(=O)NC(Cc1ccccc1)C(=O)O (stereo unspecified),inactive,inactive,inactive,inactive,inactive,inactive,inactive,inactive,inactive,inactive,inactive,inactive,–,inactive,inactive,inactive,–,–,–,–
C(=C(c1ccccc1)c1ccccc1)c1ccccc1,inactive,inactive,inactive,–,inactive,–,inactive,80 µM (active),inactive,inactive,inactive,inactive,inactive,–,–,–,–,–,–,–
CCC(=O)c1cccc(Cl)c1,inactive,inactive,inactive,–,inactive,–,inactive,inactive,–,inactive,inactive,inactive,inactive,inactive,inactive,–,–,–,–,–
